A short description of experiment [1]: Nuclear factor erythroid 2-related factor 2/antioxidant responsive element (Nrf2/ARE) small molecule agonists: qHTS cell viability counter screen in human keratinocytes (AID 1919968; active means well fitted curve in the direction sought with a large enough effect in the repeat runs; an effect the other way counts as inactive or inconclusive; further: nearly all actives have a fitted effect of over 55% in size). The essentials:
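Viability counter-screen: KeratinoSens reporter cells, DMSO-delivered compounds, 23 h at 37 C, CellTiter-Fluor fluorescence.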
(qHTS replaces the single test concentration by a dilution series.)

Experiment [2] can be described thus: Nuclear factor erythroid 2-related factor 2/antioxidant responsive element (Nrf2/ARE) small molecule agonists: luciferase reporter gene qHTS assay in human keratinocytes (AID 1919969). Further: nearly all actives have a fitted effect of over 35% in size. Further: potency means the concentration at half of the fitted maximal effect. Background: In a reporter assay the amount or activity of a reporter protein is the signal.
Experiment [3] has as its target Gonadotropin-releasing hormone receptor (Homo sapiens) (UniProt P30968). Put plainly: Human gonadotropin-releasing hormone receptor (GnRHR) small molecule agonists, calcium flux assay in GnRHR-HEK293 cells (AID 1920063). Further: nearly all actives have a fitted effect of over 35% in size. The essentials: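 Tox21-format agonist screen using human GnRHR-expressing HEK293 cells and a fluorescent calcium dye; kinetic 3-min fluorescence reading after compound addition, 15-point concentration series run in triplicate.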
(Calcium assays in cells follow changes in intracellular calcium, usually with a dye or a luminescent sensor.)

Experiment [4] has as its target KiSS-1 receptor (Homo sapiens) (UniProt Q969F8). Put plainly: Human kisspeptin (KISS1R) small molecule agonists, calcium flux assay in KISS1R-HEK293 cells (AID 1920064; active means well fitted curve in the direction sought with a large enough effect in the repeat runs; an effect the other way counts as inactive or inconclusive). The essentials:
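Intracellular calcium mobilization in KISS1R-HEK293 cells was recorded by fluorescence (Ex/Em 480/540) for 3 min following compound addition to cells pre-loaded 1 h with calcium dye.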

Experiment [5] is described as follows: G protein-coupled receptor (GPCR) small molecule agonists, calcium flux assay: HEK293 wild type cell line counter screen (AID 1920065). A digest of the protocol: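 In this agonist-mode screen, ATP is the positive control and DMSO the vehicle. Cells grow 18 h before a 1 h dye incubation at 37 C; signal is taken at Ex/Em 480/540 over 3 min.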
Experiment [6] is described as follows: p53 small molecule agonists, cell-based qHTS assay with human liver microsomes (AID 1963577). The essentials: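 Compounds act here after metabolic activation: human liver microsomes and NADPH, both at 0.5 mg/mL final, were co-added to p53RE-bla cells. Incubation ran 16 h at 37 C, followed by LiveBLAzer detection.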
The nature of experiment [7]: p53 small molecule agonists, cell-based qHTS assay with rat liver microsomes (AID 1963578). The essentials:
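Read-out is beta-lactamase reporter fluorescence (LiveBLAzer, 2 h, room temperature, dark) in p53RE-bla cells treated 16 h at 37 C with compound, rat liver microsomes and NADPH, both 0.5 mg/mL final.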

Experiment [8] can be described thus: p53 small molecule agonists, cell-based qHTS assay with human liver microsomes: qHTS cell viability counter screen (AID 1963579). Further: nearly all actives have a fitted effect of over 45% in size. A digest of the protocol: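 Cells carrying the p53 response-element beta-lactamase reporter are treated for 16 h at 37 C with test compounds in the presence of human liver microsomes and NADPH (both 0.5 mg/mL final); ATP-based CellTiter-Glo luminescence then reports viability.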

Experiment [9] can be described thus: p53 small molecule agonists, cell-based qHTS assay with rat liver microsomes: qHTS cell viability counter screen (AID 1963580). Further: nearly all actives have a fitted effect of over 45% in size. The essentials:
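In HCT-116 cells carrying a p53 response element-bla reporter, compounds were metabolically activated in situ by rat liver microsomes with NADPH over 16 h. Cell ATP content then served as the cytotoxicity measure.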

The nature of experiment [10]: p53 small molecule agonists, cell-based qHTS assay: qHTS cell viability counter screen (AID 1963581). Further: nearly all actives have a fitted effect of over 45% in size. A digest of the protocol: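 Compounds are pinned onto HCT-116 p53RE-bla cells and left 16 h at 37 C. Following the reporter FRET read, ATP is quantified by CellTiter-Glo luminescence after 30 min at room temperature.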
The nature of experiment [11]: p53 small molecule agonists, cell-based qHTS assay (AID 1963582; active means well fitted activation curve with a large enough effect in the signal ratio in the repeat runs, not every such curve was filed as active; the % refers to the signal ratio). The essentials: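 Agonist activity was scored from beta-lactamase FRET fluorescence in p53RE-bla cells treated 16 h at 37 C with compounds in DMSO, substrate incubation being 2 h at room temperature.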
Experiment [12] concerns the target 5-hydroxytryptamine receptor 2A (Homo sapiens) (UniProt P28223). As to the kind of experiment: 5-hydroxytryptamine receptor 2A (HTR2A) small molecule antagonists, cell-based qHTS assay (AID 1963586). Further: nearly all actives have a fitted effect of over 45% in size. The essentials: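 Antagonist-mode intracellular calcium assay: DOI (4 nM) added after 5 min compound pre-incubation at room temperature to dye-loaded HTR2A-CHO cells. Fluorescence followed for 3 min, sampled every second.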

The target is the same in experiment [13]. Put plainly: 5-hydroxytryptamine receptor 2A (HTR2A) small molecule agonists, cell-based qHTS assay (AID 1963587). Further: nearly all actives have a fitted effect of over 30% in size. The essentials: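 HTR2A-CHO cells, plated 18 h at 37 C/5% CO2, dye-loaded 1 h at 37 C; compounds in DMSO added by pin tool (agonist mode). Intracellular calcium flux read as kinetic fluorescence on FDSS over 2 min at 1 s intervals.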
Experiment [14] has as its target Muscarinic acetylcholine receptor M1 (Homo sapiens) (UniProt P11229). Put plainly: Cholinergic receptor muscarinic 1 (CHRM1) small molecule antagonists, cell-based qHTS assay (AID 1963588). Further: nearly all actives have a fitted effect of over 40% in size. A digest of the protocol: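 CHRM1-CHO calcium-flux assay, antagonist mode. Cells were seeded 18 h, dye-loaded 1 h at 37 C and given compound for 5 min at RT, then acetylcholine was added at 50nM. FDSS fluorescence was read 3 min; 15 concentrations, three runs.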

The target is the same in experiment [15]. Put plainly: Cholinergic receptor muscarinic 1 (CHRM1) small molecule agonists, cell-based qHTS assay (AID 1963589). Further: nearly all actives have a fitted effect of over 35% in size. A digest of the protocol: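 Stable CHRM1-CHO cells (human receptor) were incubated 18 h, dye-loaded for 1 h at 37 C and exposed to test compounds for agonist activity, with calcium-dependent fluorescence followed kinetically.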
Experiment [16] is described as follows: cAMP Responsive Elements (CRE) small molecule agonists, cell-based qHTS assay (AID 1963590). A digest of the protocol:
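FRET-based beta-lactamase readout (LiveBLAzer B/G, 2 h RT) quantified CRE activation in HEK 293T CRE-bla cells after 3 h treatment with DMSO-dissolved compounds.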

Experiment [17] can be described thus: cAMP Responsive Elements (CRE) small molecule antagonists, cell-based qHTS assay (AID 1963591; active means well fitted inhibition curve with a large enough effect in the signal ratio in the repeat runs, not every such curve was filed as active; the % refers to the signal ratio). A digest of the protocol: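 qHTS in CRE-bla HEK 293T cells: compound in DMSO, then 0.25 uM NKH477 (final), 3 h at 37 °C/5% CO2; beta-lactamase FRET read-out after 2 h substrate incubation.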
Experiment [18] addresses Beta-2 adrenergic receptor (Homo sapiens) (UniProt P07550). As to the kind of experiment: Adrenergic beta2 receptor (ADRB2) small molecule antagonists, cell-based qHTS assay (AID 1963592). Further: series mostly up to about 92 µM; nearly all actives have a fitted effect of over 50% in size. The essentials: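 Cells (CHO, stable ADRB2 overexpression) incubated 18-20hr at 37C; compounds added from DMSO; agonist mix (1nM isoproterenol, 100uM IBMX, 25uM Ro-20-1724) added; 0.5hr RT; d2-cAMP and anti-cAMP-cryptate added; 1hr RT; 665/615 nm read.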

Experiment [19] has the same target. Put plainly: Adrenergic beta2 receptor (ADRB2) small molecule agonists, cell-based qHTS assay (AID 1963593).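 Further: CHO cells stably overexpressing human ADRB2.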 A digest of the protocol:
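CHO cells stably over-expressing ADRB2 were plated overnight at 37C, then dosed with compounds plus a stimulation mix containing 100uM IBMX and 25uM Ro-20-1724 for 0.5hr at room temperature. cAMP was measured by HTRF competition, 1hr.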

In experiment [20] the target is D(2) dopamine receptor (Homo sapiens) (UniProt P14416). Put plainly: Dopamine D2 receptor (DRD2) small molecule agonists, cell-based qHTS assay (AID 1963594). Further: nearly all actives have a fitted effect of over 35% in size. The essentials: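 HEK293 cells stably expressing DRD2 were cultured 24 h at 37 C, then given Ro20-1724 (0.1 mM final) and compounds for 10 min at room temperature. NKH477 (200nM) was then added for 30 min. cAMP was read by HTRF.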
Chain of D(2) dopamine receptor (Homo sapiens) (P14416 whole entry, looked up): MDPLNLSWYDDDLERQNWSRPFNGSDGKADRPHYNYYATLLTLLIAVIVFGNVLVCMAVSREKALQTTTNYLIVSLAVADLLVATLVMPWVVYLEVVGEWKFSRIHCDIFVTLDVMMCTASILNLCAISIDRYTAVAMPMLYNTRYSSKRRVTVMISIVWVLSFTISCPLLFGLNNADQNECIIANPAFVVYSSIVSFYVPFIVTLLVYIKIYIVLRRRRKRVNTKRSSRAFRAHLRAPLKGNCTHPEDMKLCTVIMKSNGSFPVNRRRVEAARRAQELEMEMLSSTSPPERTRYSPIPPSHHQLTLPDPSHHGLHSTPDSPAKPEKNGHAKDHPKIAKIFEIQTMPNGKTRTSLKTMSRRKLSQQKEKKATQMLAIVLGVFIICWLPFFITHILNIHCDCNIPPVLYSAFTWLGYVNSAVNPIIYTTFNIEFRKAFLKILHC

Records with an inconclusive call do not appear. Activity calls are given as the source filed them. Unless noted, the call rests on the fitted dose curve.

Chain of KiSS-1 receptor (Homo sapiens) (Q969F8 whole entry, looked up): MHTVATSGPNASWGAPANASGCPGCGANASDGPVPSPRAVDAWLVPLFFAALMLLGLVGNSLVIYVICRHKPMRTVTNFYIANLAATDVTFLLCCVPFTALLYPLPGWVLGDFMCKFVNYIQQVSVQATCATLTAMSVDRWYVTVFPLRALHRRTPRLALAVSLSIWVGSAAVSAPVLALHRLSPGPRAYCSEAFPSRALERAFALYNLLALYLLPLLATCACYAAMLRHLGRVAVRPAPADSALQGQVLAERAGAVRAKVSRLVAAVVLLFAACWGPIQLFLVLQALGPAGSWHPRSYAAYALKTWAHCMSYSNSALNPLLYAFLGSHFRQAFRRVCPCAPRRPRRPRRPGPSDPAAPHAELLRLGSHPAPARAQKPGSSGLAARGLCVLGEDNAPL
Chain of Beta-2 adrenergic receptor (Homo sapiens) (P07550 whole entry, looked up): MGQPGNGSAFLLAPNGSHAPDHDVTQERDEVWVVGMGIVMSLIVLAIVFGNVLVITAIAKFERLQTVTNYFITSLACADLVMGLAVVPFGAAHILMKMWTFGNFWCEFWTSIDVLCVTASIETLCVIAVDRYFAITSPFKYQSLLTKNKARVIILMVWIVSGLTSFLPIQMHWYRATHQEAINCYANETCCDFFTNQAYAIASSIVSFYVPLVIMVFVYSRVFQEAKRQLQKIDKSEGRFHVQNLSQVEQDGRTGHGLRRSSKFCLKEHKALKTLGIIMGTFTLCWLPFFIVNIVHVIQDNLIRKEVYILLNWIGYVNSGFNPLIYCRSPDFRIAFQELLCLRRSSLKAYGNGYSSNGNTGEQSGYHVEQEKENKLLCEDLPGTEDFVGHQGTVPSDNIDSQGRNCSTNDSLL
Chain of Gonadotropin-releasing hormone receptor (Homo sapiens) (P30968 whole entry, looked up): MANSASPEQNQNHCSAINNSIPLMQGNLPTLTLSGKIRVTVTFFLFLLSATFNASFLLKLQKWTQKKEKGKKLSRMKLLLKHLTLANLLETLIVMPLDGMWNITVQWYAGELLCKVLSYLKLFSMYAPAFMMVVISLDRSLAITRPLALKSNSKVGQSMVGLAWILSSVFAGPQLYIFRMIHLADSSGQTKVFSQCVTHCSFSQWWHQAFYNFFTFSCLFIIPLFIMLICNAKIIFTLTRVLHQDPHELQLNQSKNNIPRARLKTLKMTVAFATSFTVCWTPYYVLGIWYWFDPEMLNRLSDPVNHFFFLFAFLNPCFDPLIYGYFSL
Chain of Muscarinic acetylcholine receptor M1 (Homo sapiens) (P11229 whole entry, looked up): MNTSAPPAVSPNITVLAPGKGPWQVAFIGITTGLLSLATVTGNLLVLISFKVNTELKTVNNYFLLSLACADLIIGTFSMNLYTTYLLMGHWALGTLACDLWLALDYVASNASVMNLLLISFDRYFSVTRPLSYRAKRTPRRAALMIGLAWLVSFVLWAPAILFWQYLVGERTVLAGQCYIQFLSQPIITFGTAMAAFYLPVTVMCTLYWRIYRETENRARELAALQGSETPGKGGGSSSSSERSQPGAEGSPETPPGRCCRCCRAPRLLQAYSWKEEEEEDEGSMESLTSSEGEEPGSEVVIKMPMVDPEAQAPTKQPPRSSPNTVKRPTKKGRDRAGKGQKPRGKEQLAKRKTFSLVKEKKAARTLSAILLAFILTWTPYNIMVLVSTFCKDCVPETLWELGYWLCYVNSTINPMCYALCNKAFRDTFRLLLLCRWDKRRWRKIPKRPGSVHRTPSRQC
Chain of 5-hydroxytryptamine receptor 2A (Homo sapiens) (P28223 whole entry, looked up): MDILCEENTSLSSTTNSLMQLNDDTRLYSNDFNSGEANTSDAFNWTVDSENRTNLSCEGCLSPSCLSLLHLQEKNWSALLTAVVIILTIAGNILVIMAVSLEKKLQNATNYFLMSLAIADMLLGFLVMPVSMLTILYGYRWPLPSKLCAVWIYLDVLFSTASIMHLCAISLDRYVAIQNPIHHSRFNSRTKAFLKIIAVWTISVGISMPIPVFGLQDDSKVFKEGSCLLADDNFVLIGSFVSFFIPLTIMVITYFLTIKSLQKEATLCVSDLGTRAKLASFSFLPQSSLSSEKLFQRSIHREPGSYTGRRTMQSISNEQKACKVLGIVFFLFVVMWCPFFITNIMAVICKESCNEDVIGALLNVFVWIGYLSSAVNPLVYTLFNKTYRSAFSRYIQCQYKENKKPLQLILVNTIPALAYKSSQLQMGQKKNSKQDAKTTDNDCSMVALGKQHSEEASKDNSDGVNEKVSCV

Take `O=C(OC(=O)c1ccccc1)c1ccccc1`: the Potency entry in experiment [1], in experiment [2], in [3], in experiment [4], in experiment [5] and in experiment [6] was “inactive” in each case. Moreover, the Potency result in experiment [7], in experiment [8], in experiment [9], in [10], in experiment [11] and in experiment [12] was “inactive” each time. The Potency entry in experiment [13], in [14], in experiment [15], in experiment [16], in experiment [17] and in experiment [18] was “inactive” each time. Also, the Potency entry in [19] and in experiment [20] was “inactive” in each case.
For `CCc1ccc(Br)cc1`, the Potency entry in experiment [1], in experiment [2], in experiment [3], in [4], in [5] and in experiment [6] was “inactive” in each case. For the same compound, the Potency entry in [7], in [8], in [9], in [10], in [11] and in experiment [12] was “inactive” throughout. For the same compound, the Potency result in experiment [13], in experiment [14], in experiment [15], in [16], in experiment [17] and in [18] was “inactive” in each case. For the same compound, the Potency entry in [19] and in [20] was “inactive” each time.
Consider `CC(C)(c1ccccc1)c1ccc(Nc2ccc(C(C)(C)c3ccccc3)cc2)cc1`, for which the Potency entry in experiment [1], in [2], in experiment [3], in [4], in experiment [5] and in experiment [6] was “inactive” throughout. Besides, the Potency entry in experiment [7], in experiment [8], in experiment [9], in [10], in [11] and in experiment [12] was “inactive” throughout. Moreover, the Potency result in [13], in [14], in experiment [15], in [16], in experiment [17] and in experiment [18] was “inactive” each time. In addition, the Potency result in experiment [19] and in [20] was “inactive” each time.
With `CC(=O)/C=C/c1ccco1`, the Potency entry in [1], in experiment [2], in experiment [3], in experiment [4], in experiment [5] and in experiment [6] was “inactive” in each case. For the same compound, the Potency result in experiment [7], in [8], in experiment [9], in experiment [10], in experiment [11] and in experiment [12] was “inactive” throughout. In addition, the Potency entry in experiment [13], in [14], in experiment [15], in experiment [16], in [17] and in experiment [18] was “inactive” in each case. Also, the Potency result in experiment [19] and in experiment [20] was “inactive” in each case.
For the compound `FC(F)(F)C(Cl)Br` (stereo not given), the Potency result in experiment [1], in experiment [2], in experiment [3], in experiment [4], in [5] and in [6] was “inactive” throughout. Moreover, the Potency result in experiment [7], in [8], in experiment [9], in [10], in experiment [11] and in [12] was “inactive” in each case. For the same compound, the Potency entry in [13], in [14], in experiment [15], in [16], in experiment [17] and in [18] was “inactive” each time. The Potency result in experiment [19] and in [20] was “inactive” in each case.
Consider `CC(C)COC(=O)c1ccccc1O`, for which the Potency result in experiment [1], in experiment [2], in [3], in experiment [4], in [5] and in [6] was “inactive” throughout. In addition, the Potency entry in [7], in experiment [8], in [9], in experiment [10], in [11] and in experiment [12] was “inactive” each time. Also, the Potency entry in [13], in experiment [14], in experiment [15], in experiment [16], in experiment [17] and in [18] was “inactive” throughout. The Potency entry in [19] and in experiment [20] was “inactive” throughout.
Regarding `OC[C@H]1O[C@H](O[C@H]2O[C@H](CO)[C@@H](O)[C@H](O)[C@H]2O)[C@H](O)[C@@H](O)[C@@H]1O`, the Potency entry in experiment [1], in experiment [2], in experiment [3], in experiment [4], in experiment [5] and in experiment [6] was “inactive” each time. Moreover, the Potency result in experiment [7], in experiment [8], in [9], in experiment [10], in experiment [11] and in experiment [12] was “inactive” in each case. Besides, the Potency result in experiment [13], in [14], in experiment [15], in experiment [16], in experiment [17] and in experiment [18] was “inactive” in each case. Further, the Potency result in experiment [19] and in experiment [20] was “inactive” each time.
For `CCCCCCc1ccc(-c2ccc(C#N)cc2)cc1`, the Potency result in [1], in experiment [3], in [4], in experiment [5], in experiment [6] and in [7] was “inactive” throughout. Besides, the Potency entry in experiment [8], in experiment [9], in experiment [10], in experiment [11], in experiment [12] and in experiment [13] was “inactive” each time. Further, the Potency result in experiment [14], in experiment [15], in experiment [16], in experiment [17], in [18] and in experiment [19] was “inactive” in each case. The Potency result in [20] is “inactive”. For the same compound, in [2], the Potency was 13.4 µM (active).

The values above are taken from PubChem BioAssay (Tox21).
